Assay results from publication PMC5540273 (PLoS ONE, 2017).

These molecules were tested on EPHB2. Conditions: concentration: 1 μM,replicates: in singlicate; n = 1.
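Also: KINOMEscan kinase panel screen.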

Point of comparison: `CC(C)Nc1cc(-c2ccc3c(N)n[nH]c3c2)nc(N)n1` [GSK2221681], “%Inh” value 0%. Against it:
- Cl.Cl.NC[C@H](Cc1ccc(C(F)(F)F)cc1)NC(=O)c1cc(Br)c(-c2ccnc3[nH]ccc23)s1 [GSK1487252] — higher, 10%
- Nc1nc(Nc2ccccc2)cc(-c2ccc3c(N)n[nH]c3c2)n1 [GSK2225749] — the same, 0%
- CC(C)N1C(=O)Cc2cc(Nc3ncc(C(F)(F)F)c(NCc4cccc(S(C)(=O)=O)c4)n3)ccc21 — higher, 3%
- Cl.Cl.NC[C@H](CC1CCCCC1)NC(=O)c1cc(Br)c(-c2ccnc3[nH]ccc23)s1 [GSK1581427] — the same, 0%
- CN(C)CC(O)COc1ccc(Nc2nccc(-c3cnn4nc(N5CCOCC5)ccc34)n2)cc1 (stereo not shown) [GW767488] — the same, 0%
- CCN(CC)CCOc1ccc(Nc2ncc3cc(-c4c(Cl)cccc4Cl)c(=O)n(C)c3n2)cc1 [SB-601273] — higher, 100%
- Cc1n[nH]c2ccc(-c3cc(OC[C@@H](N)Cc4ccccc4)cnc3-c3ccoc3)cc12.O=C(O)C(F)(F)F.O=C(O)C(F)(F)F [GSK507358] — the same, 0%
- Cc1occc1-c1nc(N)c(OC[C@@H](N)Cc2c[nH]c3ccccc23)cc1-c1cc2c(C)n[nH]c2cn1 [GSK1660450] — the same, 0%
- C[C@@H]1CCN(C(=O)CC#N)C[C@@H]1N(C)c1ncnc2[nH]ccc12 — the same, 0%
- Cl.Oc1cc(-c2nc(-c3ccccc3)[nH]c2-c2ccncc2)ccc1Cl [SB-386023] — the same, 0%
- O=C(NCCCN1CCOC1=O)c1cnc(NCc2cc(Cl)ccc2Cl)nc1NC1CCCC1 — higher, 12%
- Cc1cc(C(=O)Nc2ccc(Oc3ccc4nc(NC(=O)C5CC5)cn4n3)cc2)nn1-c1ccccc1 — higher, 30%
- Cl.Cl.Nc1nc(-c2ccc3c(N)n[nH]c3c2)cc(N2CCCC(NC(=O)c3ccccc3)C2)n1 (stereo not shown) [GSK2286775] — higher, 10%
- CCN(CC)CCCCNc1ncc2cc(-c3c(Cl)cccc3Cl)c(NC(=O)NC(C)(C)C)nc2n1 — higher, 93%
- Cc1ccc2c(-c3ccncc3)c(-c3ccc(F)cc3)nn2c1.Cl [GW461484] — the same, 0%
- COc1ccc(C[C@@H](CN)NC(=O)c2cc(Br)c(-c3ccnc4[nH]ccc34)s2)cc1.Cl.Cl [GSK1389063] — higher, 1%
- O=C(NCCNc1ccnc(NCc2ccc(F)cc2)n1)c1cc2ccccc2s1 [GSK1379944] — higher, 80%
- CN(C)CCOc1ccc(-c2cc(-c3c[nH]nc3-c3ccccn3)ccn2)cc1 [GW835314] — higher, 11%
- CNC(=O)c1ccccc1Sc1ccc2c(/C=C/c3ccccn3)n[nH]c2c1 — the same, 0%
- NC(=O)c1cc(-c2ccccc2)cc2c(C3CCNCC3)c[nH]c12 [GSK301362] — higher, 29%
- CCn1c(-c2nonc2N)nc2c(C#CC(C)(C)O)nc(OCCN)cc21.Cl.Cl [GSK902056] — higher, 1%
- C[C@H]1Oc2cc(cnc2N)-c2c(nn(C)c2C#N)CN(C)C(=O)c2ccc(F)cc21 — higher, 30%
- Cc1ccc(-n2nc(C(C)(C)C)cc2NC(=O)Nc2ccc(OCCN3CCOCC3)c3ccccc23)cc1 [GW839464] — higher, 37%
- Cc1cc2cn[nH]c2cc1-c1cccc2c(N)c(C(N)=O)nnc12 — the same, 0%

What follows are molecules tested on EPHB3. Conditions: concentration: 1 μM,replicates: in singlicate; n = 1.

Point of comparison: `CN(C)CC(O)COc1ccc(Nc2nccc(-c3cnn4nc(N5CCOCC5)ccc34)n2)cc1` (stereo not shown) [GW767488], “%Inh” value 0%. Against it:
- Cl.Cl.NC[C@H](Cc1ccc(C(F)(F)F)cc1)NC(=O)c1cc(Br)c(-c2ccnc3[nH]ccc23)s1 [GSK1487252] — higher, 20%
- Nc1nc(Nc2ccccc2)cc(-c2ccc3c(N)n[nH]c3c2)n1 [GSK2225749] — the same, 0%
- CC(C)Nc1cc(-c2ccc3c(N)n[nH]c3c2)nc(N)n1 [GSK2221681] — the same, 0%
- CC(C)N1C(=O)Cc2cc(Nc3ncc(C(F)(F)F)c(NCc4cccc(S(C)(=O)=O)c4)n3)ccc21 — the same, 0%
- Cl.Cl.NC[C@H](CC1CCCCC1)NC(=O)c1cc(Br)c(-c2ccnc3[nH]ccc23)s1 [GSK1581427] — higher, 5%
- CCN(CC)CCOc1ccc(Nc2ncc3cc(-c4c(Cl)cccc4Cl)c(=O)n(C)c3n2)cc1 [SB-601273] — higher, 99.9%
- Cc1n[nH]c2ccc(-c3cc(OC[C@@H](N)Cc4ccccc4)cnc3-c3ccoc3)cc12.O=C(O)C(F)(F)F.O=C(O)C(F)(F)F [GSK507358] — higher, 14%
- Cc1occc1-c1nc(N)c(OC[C@@H](N)Cc2c[nH]c3ccccc23)cc1-c1cc2c(C)n[nH]c2cn1 [GSK1660450] — higher, 23%
- C[C@@H]1CCN(C(=O)CC#N)C[C@@H]1N(C)c1ncnc2[nH]ccc12 — the same, 0%
- Cl.Oc1cc(-c2nc(-c3ccccc3)[nH]c2-c2ccncc2)ccc1Cl [SB-386023] — higher, 22%
- O=C(NCCCN1CCOC1=O)c1cnc(NCc2cc(Cl)ccc2Cl)nc1NC1CCCC1 — higher, 24%
- Cc1cc(C(=O)Nc2ccc(Oc3ccc4nc(NC(=O)C5CC5)cn4n3)cc2)nn1-c1ccccc1 — higher, 19%
- Cl.Cl.Nc1nc(-c2ccc3c(N)n[nH]c3c2)cc(N2CCCC(NC(=O)c3ccccc3)C2)n1 (stereo not shown) [GSK2286775] — higher, 11%
- CCN(CC)CCCCNc1ncc2cc(-c3c(Cl)cccc3Cl)c(NC(=O)NC(C)(C)C)nc2n1 — higher, 26%
- Cc1ccc2c(-c3ccncc3)c(-c3ccc(F)cc3)nn2c1.Cl [GW461484] — higher, 5%
- COc1ccc(C[C@@H](CN)NC(=O)c2cc(Br)c(-c3ccnc4[nH]ccc34)s2)cc1.Cl.Cl [GSK1389063] — higher, 31%
- O=C(NCCNc1ccnc(NCc2ccc(F)cc2)n1)c1cc2ccccc2s1 [GSK1379944] — higher, 27%
- CN(C)CCOc1ccc(-c2cc(-c3c[nH]nc3-c3ccccn3)ccn2)cc1 [GW835314] — higher, 59%
- CNC(=O)c1ccccc1Sc1ccc2c(/C=C/c3ccccn3)n[nH]c2c1 — the same, 0%
- NC(=O)c1cc(-c2ccccc2)cc2c(C3CCNCC3)c[nH]c12 [GSK301362] — higher, 15%
- CCn1c(-c2nonc2N)nc2c(C#CC(C)(C)O)nc(OCCN)cc21.Cl.Cl [GSK902056] — higher, 11%
- C[C@H]1Oc2cc(cnc2N)-c2c(nn(C)c2C#N)CN(C)C(=O)c2ccc(F)cc21 — higher, 2%
- C[C@@H](Oc1cc(-c2cnn(C3CCNCC3)c2)cnc1N)c1c(Cl)ccc(F)c1Cl — higher, 16%
- C=CC(=O)Nc1cc2c(Nc3ccc(F)c(Cl)c3)ncnc2cc1OCCCN1CCOCC1 [GW781483] — the same, 0%
- Cc1ccc(-n2nc(C(C)(C)C)cc2NC(=O)Nc2ccc(OCCN3CCOCC3)c3ccccc23)cc1 [GW839464] — higher, 7%
- Cc1cc2cn[nH]c2cc1-c1cccc2c(N)c(C(N)=O)nnc12 — the same, 0%
